# From PubChem BioAssay AID540333 (Southern Research Specialized Biocontainment Screening …, 2011)
# The campaign covered roughly 10,000 compounds. About 320 (3.2%) were called active. The entries come from a sample that favours actives as a whole. A number with no mark means an inactive call. Rule as the data show it: active = CPE inhibition mostly above about 9.1% (no sharp cut-off); inactive = mostly below about 7.2%.
# Assay: Dengue virus cytopathic effect inhibitors, cell-based, CPE readout, HTS (AID 540333)
# Conditions: Dengue virus CPE inhibition in host cells, at 20 µM; hits give high values
row,SMILES,CPE inhibition
1,COC(=O)[C@@]12CCCCN1[C@H](c1ccc(-c3ccc(C(C)=O)cc3)c(OC)c1)[C@@H]1C(=O)N(C)C(=O)[C@@H]12,3.06%
2,Cc1ccc(NC(=O)CSc2ccccc2NC(=O)c2ccccc2Cl)cc1Cl,9.34%
3,COC(=O)c1ccc(CNC(=O)COC(=O)C23CC4CC(CC(C4)C2)C3)cc1,inactive
4,Cc1ccccc1NC(=O)CSC1=NCCN1,inactive
5,CSc1ccc(/C=C/C(=O)c2ccc(O)cc2)cc1,inactive
6,CC(=O)Nc1ccc(NC(=O)COC(=O)C2(c3ccc(Cl)cc3)CCCC2)cc1,0.545%
7,NC(=O)CC(NC(=O)Cc1cccc2ccccc12)c1ccc(NCc2ccccc2)c([N+](=O)[O-])c1 (stereo unspecified),2.03%
8,O=S(=O)(Nc1ccc2ccccc2c1)c1ccccc1,inactive
9,CS/C(=N\S(=O)(=O)c1cccs1)Nc1cccc(Cl)c1C,inactive
10,C/C(=N\NC(=O)CN(c1ccccc1Br)S(C)(=O)=O)c1ccc2c(c1)OCCO2,0.855%
11,Cn1cnnc1SC1c2cccc3cccc(c23)C1NS(=O)(=O)c1ccccc1 (stereo unspecified),0.485%
12,COc1cc2c(cc1OC)CN(c1ccc([N+](=O)[O-])cc1C#N)CC2,0.37%
13,COc1ccc(NC(=O)CCC2CCCCC2)cc1S(=O)(=O)N1CCCCC1,11.6% (active)
14,CCN(C(=O)COC(=O)c1cc(NS(=O)(=O)c2ccc(Cl)c([N+](=O)[O-])c2)ccc1O)C1CCCCC1,17.4% (active)
15,COc1ccccc1[C@@H]1C(c2cccc(Cl)c2)=NN(c2ccccc2)[C@H]1C(=O)N1CCOC1=O,19.3% (active)
16,Cc1ccc(-n2c(C)cc(/C=N\NC(=O)CC(=O)NC(C)C)c2C)cc1,inactive
17,CCSc1nnc(CNC(=O)C23CC4CC(CC(C4)C2)C3)n1Cc1ccccc1,0.79%
18,COC(=O)NNC(=O)COc1ccc2ccccc2c1Br,inactive
19,N#CC(C#N)=Cc1ccc(-c2ccc(S(=O)(=O)N=C(N)N)cc2)o1,0.46%
20,Cc1ccc(-c2nn(-c3ccccc3)cc2C(=O)OCC(=O)Nc2ncc(Cl)cc2Cl)cc1,0.085%
21,CCCCn1c(N)c(NCCC)c(=O)[nH]c1=O,inactive

row,SMILES,CPE inhibition
1,CC1CCc2c(C(=O)OCC(=O)Nc3cccc(S(=O)(=O)N4CCCCCC4)c3)csc2C1 (stereo unspecified),11.4% (active)
2,CNC(=O)CSc1nnc(SCCC(=O)O)s1,0.415%
3,CCCN1C(=O)/C(=N\OCC(=O)NC23CC4CC(CC(C4)C2)C3)c2ccccc21,22.5% (active)
4,COC(=O)[C@@]12CCCCN1[C@H](c1ccc(-c3ccc(Cl)c(Cl)c3)cc1)[C@H]1C(=O)N(C)C(=O)[C@H]12,26.6% (active)
5,C[C@@H](NC(=O)c1ncn(Cc2ccccc2)c1C(=O)N[C@H](C)c1ccccc1)c1ccccc1,13.8% (active)
6,Cc1cnc(C(=O)OCC(=O)Nc2cccc(S(=O)(=O)N3CCCCC3)c2)cn1,inactive
7,CN(c1cccc(NC(=O)CN(c2cccc(Cl)c2)S(=O)(=O)c2ccc(Cl)cc2)c1)S(C)(=O)=O,11.8% (active)
8,Cc1onc(-c2c(F)cccc2Cl)c1C(=O)NC(=S)NCc1cccnc1,inactive
9,COC(=O)c1ccc(CSc2nnc(CS(=O)Cc3ccc(Br)cc3)n2-c2ccccc2)cc1 (stereo unspecified),9.53%
10,CN(Cc1ccccc1)c1nc(CN2CCOCC2)nc2scc(-c3ccccc3)c12,1.83%
11,CCN(CC)c1ccc(/C=N/NC(=O)c2ccco2)cc1,1.16%
12,O=C(CSc1nnc(SCc2ccccc2Cl)s1)N/N=C/c1c[nH]c2ccccc12,0.645%
13,O=C(NC1CCCc2ccccc21)c1ccc(Br)cc1 (stereo unspecified),3.09%
14,Cc1cc(C)cc(NC(=O)C(OC(=O)c2ccc([N+](=O)[O-])o2)c2ccccc2)c1 (stereo unspecified),0.445%
15,S=C(NCc1ccncc1)Nc1ccc(Cl)cc1,0.775%
16,Cc1ccc(CN2CCN(CC(=O)N/N=C/c3c[nH]c4ccccc34)CC2)cc1,0.79%
17,CCN1C(=O)[C@@H]2[C@@H](c3ccc(-c4ccc(OC)cc4)cc3)N3CCC[C@@]3(C(=O)OC)[C@@H]2C1=O,0.355%
18,O=[N+]([O-])c1ccc2nc(-c3ccccc3)cc(-c3ccccc3)c2c1,1.14%
19,CN1CCN(C(=O)c2cnn3c(C(F)(F)F)cc(-c4cccs4)nc23)CC1,inactive
20,COc1nccnc1NS(=O)(=O)c1ccc(NC(=S)NC(=O)c2ccccc2)cc1,inactive
21,O=S(=O)(NCCCc1ccccc1)c1cccc2nsnc12,0.135%

row,SMILES,CPE inhibition
1,CCOc1ccc(NC(=O)CNC(=O)COc2ccccc2)cc1,0.38%
2,COc1ccc2[nH]c(=O)c(CN(Cc3cccs3)C(=S)Nc3cccc(C)c3)cc2c1,9.5% (active)
3,O=C(c1cccc(S(=O)(=O)N2CCc3ccccc3C2)c1)N1CCN(c2ccccc2)CC1,3%
4,CCOC(=O)CSc1ncnc2c1c(-c1ccccc1)cn2-c1ccc(OC)cc1,2.07%
5,O=C(Nc1ccc(F)cc1)c1ccccc1Oc1ccc(C(F)(F)F)cc1[N+](=O)[O-],9.71%
6,Nc1ccc(-n2nnnc2CN2CCOCC2)cc1,0.25%
7,COc1cc(OC)cc(-c2c(C#Cc3ccsc3)c3cc(-c4cccc5[nH]ccc45)ccc3n2C)c1,6.79%
8,CC(C)CCNC(=O)c1onc(CSc2ccccn2)c1C(=O)NCCC(C)C,25.9% (active)
9,NC(=O)C1(NC(=O)[C@@H]2CC3(CC(c4cccc(NC(=O)[C@@H]5CCC(=O)N5)c4)=NO3)CN2C(=O)c2cnccn2)CC1 (stereo partly specified),0.745%
10,O=C(Nc1nc(-c2ccc(-c3ccccc3)cc2)cs1)C1=COCCO1,1.39%
11,Cc1cc2cc(CN(Cc3cccs3)C(=S)NCC3CCCO3)c(=O)[nH]c2cc1C (stereo unspecified),18.4% (active)
12,O=C1CCCc2[nH]c3cccc(/C(=C/c4ccccc4)c4ccccc4)c3c21,22.5% (active)
13,COC(=O)[C@H]1[C@H](CCc2ccccc2)NC(=O)N(Cc2ccccc2)[C@@H]1C,inactive
14,COC(=O)c1ccc(CSc2nnc(NC(=O)C3CC(=O)N(Cc4ccc(C)cc4)C3)s2)cc1 (stereo unspecified),0.19%
15,O=C(c1ccc(COc2ccc(Br)cc2)o1)N1N=C(C(F)F)CC1(O)C(F)F (stereo unspecified),2.42%
16,COc1cccc(-c2ncc3ccccc3c2COC(=O)c2ccc(C(C)(C)C)cc2)c1,15.2% (active)
17,O=C(NNS(=O)(=O)c1ccc2ccccc2c1)NC1CCCCC1,inactive
18,COc1cc(/C=N/NC(=O)C2COc3ccccc3O2)cc(OC)c1OC (stereo unspecified),inactive
19,Cc1ccc(C)c(NC(=S)N(C)CCc2ccccn2)c1,inactive
